The values that follow come from the supplement of paper PMC11738630.

The experiment deals with Salmonella enterica serovar Typhimurium 14028s. Put plainly: approximate change in surviving CFU after surface colonization relative to water-only control (log10 CFU/mL change); higher = more surviving bacteria (less inhibition of surface colonization). The note with it: not stated (Biolog proprietary concentration), surface: plastic 96-well plate, 20-24 h at 25 °C.

Consider `O=P(O)(O)OC[C@H](O)CO` (racemic) [D,L-a-Glycerol-Phosphate], for which the “approximate change in surviving CFU (log10)” value (“approximate change … (log10)” for short) (Biolog plate: PM1, Biolog well: B7) was 1.31.
For the compound `O=C(CO)[C@@H](O)[C@H](O)[C@H](O)CO` [D-Fructose], the “approximate change … (log10)” value (Biolog plate: PM1, Biolog well: C7) was determined as 2.4.
On to `CC(O)CO` (centres undefined) [1,2-Propanediol], for which, for the setting “Biolog plate: PM1, Biolog well: D4”, the “approximate change … (log10)” value was -0.3.
On to `OC[C@H]1O[C@@H](O[C@H]2[C@H](O)[C@@H](O)[C@@H](O)O[C@@H]2CO)[C@H](O)[C@@H](O)[C@H]1O` [a-D-Lactose], for which the “approximate change … (log10)” value (Biolog plate: PM1, Biolog well: D9) was 1.05.
For `CC[C@H](O)C(=O)O` [a-Hydroxy Butyric Acid], the “approximate change … (log10)” value (Biolog plate: PM1, Biolog well: E7) is -2.3.
On to `CO[C@@H]1O[C@H](CO)[C@@H](O)[C@H](O)[C@H]1O` [B-Methyl-D-Glucoside], for which the “approximate change … (log10)” value (Biolog plate: PM1, Biolog well: E8) turned out to be 1.33.
`OCC(O)C(O)C(O)CO` (centres undefined) [Adonitol]: the “approximate change … (log10)” value (Biolog plate: PM1, Biolog well: E9) was determined as 1.37.
For the compound `O[C@H]1[C@H](O)[C@@H](O)[C@H](O)[C@@H](O)[C@H]1O` [myo-Inositol], where the note is “Biolog plate: PM1, Biolog well: F3”, the “approximate change … (log10)” value was determined as 0.902.
As to `C[C@H](O)[C@@H](N)C(=O)O` [D-Threonine], the “approximate change … (log10)” value (Biolog plate: PM1, Biolog well: F4) came to 0.901.
In the case of `O=C(O)[C@@H](O)[C@H](O)[C@H](O)[C@@H](O)C(=O)O` [Mucic Acid], for the setting “Biolog plate: PM1, Biolog well: F8”, the “approximate change … (log10)” value came out at 1.38.
Turning to `OCC1OC(OC2C(CO)OC(O)C(O)C2O)C(O)C(O)C1O` [D-Cellobiose], the “approximate change … (log10)” value (Biolog plate: PM1, Biolog well: F11) worked out at 1.2.
As to `COC(=O)CCC(=O)O` [Mono Methyl Succinate], the “approximate change … (log10)” value (Biolog plate: PM1, Biolog well: G9) is -1.74.
Regarding `O=C(O)Cc1cccc(O)c1` [m-Hydroxy Phenyl Acetic Acid], the “approximate change … (log10)” value (Biolog plate: PM1, Biolog well: H3) was -1.31.
Turning to `O=C[C@H](O)[C@H](O)[C@@H](O)CO` [L-Lyxose], the “approximate change … (log10)” value (Biolog plate: PM1, Biolog well: H6) was -0.987.
With `NCCO` [2-Aminoethanol], the “approximate change … (log10)” value (Biolog plate: PM1, Biolog well: H12) came out at 0.365.
With `O=C(O)[C@H]1O[C@@H](O)[C@H](O)[C@@H](O)[C@H]1O` [Pectin], the “approximate change … (log10)” value (Biolog plate: PM2, Biolog well: A12) was -0.343.
In the case of `OC[C@H]1O[C@@H](Oc2ccc(O)cc2)[C@H](O)[C@@H](O)[C@@H]1O` [Arbutin], the “approximate change … (log10)” value (Biolog plate: PM2, Biolog well: B8) is 1.29.
Consider `C[C@@H](O)[C@H](O)[C@H](O)[C@@H](O)C=O` [D-Fucose], for which the “approximate change … (log10)” value (Biolog plate: PM2, Biolog well: B11) is -0.408.
Turning to `OC[C@@H]1OC(O)[C@@H](O)[C@H](O)[C@H]1O` (stereo partly drawn) [L-Glucose], under “Biolog plate: PM2, Biolog well: C2”, the “approximate change … (log10)” value was 1.22.
